According to the OligoGym collection:

The sequences below were run against UST (assay: pooled miR-30 sensor sort-seq; sequence = guide strand). Conditions: shRNA.

First: TTGTTGTGAATGTCTGATGTGA
Second: TAACAGCAGCACATCTTCCAAC
The sensor-assay potency score (higher = more potent) of the first is higher: -0.387 for the first, -0.452 for the second.

Going from TACTCGTATCTCATCCGCTGGT to TTCAAGAATACACTCATTGATA, the sensor-assay potency score (higher = more potent) falls from -0.000159 to -0.731.

Going from ATCCTGTTCTTCATCGTCGATT to TTGAGGAAATGAACATGTCGAG, the sensor-assay potency score (higher = more potent) rises from -1.53 to -0.72.

Going from AAATAGTTGGATAAGAACCGGT to TACCCTGTTGTACACCACCTGG, the sensor-assay potency score (higher = more potent) falls from -0.125 to -1.05.

Compared with TATATTTTTAATCAGTTCCATT, TTCATTTTTAGTAAGCCTGGTT is higher in sensor-assay potency score (higher = more potent): -1.14 for the first, 0.157 for the second.

Each sequence was assayed against UTP18 in the same assay as above. Conditions: shRNA.

Going from TTTTCCGCTTAGTAGTCTCTGC to TAGACATAAAGAACCTTGCTGT, the sensor-assay potency score (higher = more potent) rises from -0.432 to 0.607.

Going from TTTGCAACAAATCATCTTCATC to TTCACTAGCATTTTTCATCATA, the sensor-assay potency score (higher = more potent) falls from -0.536 to -0.646.

Going from TTTATGAGCAAGAAGGACCCAT to TTCATCTTCAAGATTCCTCTTG, the sensor-assay potency score (higher = more potent) rises from 0.234 to 0.439.

First: TTCATCTTCTTCATCCACCCAA
Second: TTTCTTGGAGACAAGAATCTTG
The sensor-assay potency score (higher = more potent) of the first is higher: 0.245 for the first, -0.491 for the second.

Compared with TAGTGATACAGCATTATCTAAT, ATTAGCACTAAAACAAGCCTTA is higher in sensor-assay potency score (higher = more potent): -1.01 for the first, 0.102 for the second.

Going from TTTTTCATCATATCCTTCCGAA to TTAATCCATATAAACTGCCTTC, the sensor-assay potency score (higher = more potent) falls from 0.00107 to -0.603.

Each sequence was assayed against UTP3 in the same assay as above. Conditions: shRNA.

Compared with TTGATAGGTAATAGCTCTCTTT, TTCGTCGTCCTCATCGTCCATA is higher in sensor-assay potency score (higher = more potent): -1.33 for the first, -0.923 for the second.

First: TGAAACTTTAGCCAAATCCTTC
Second: TTTCGGTAGGTAACAAGCCTTT
The sensor-assay potency score (higher = more potent) of the first is higher: -1.04 for the first, -1.19 for the second.

Compared with TTTCTCTTTAGCTTTTGCCTGT, TTTACGAACTTCACGAACCTGG is lower in sensor-assay potency score (higher = more potent): 0.173 for the first, -0.0211 for the second.

Compared with TATTTCTTTATAGTACTTCAGT, TAAGTGTCAACAGATGACGAAT is lower in sensor-assay potency score (higher = more potent): -0.591 for the first, -1.16 for the second.

Going from TTTCTTTACAGCATCATCCTTA to TTTCACTGAAACTTTAGCCAAA, the sensor-assay potency score (higher = more potent) falls from 0.221 to -0.944.

First: ATCATCTCCATTTTCGTCGGTG
Second: TATAGTACTTCAGTTTTGCTTT
The sensor-assay potency score (higher = more potent) of the first is higher: -0.329 for the first, -0.531 for the second.

These sequences were tested against UTS2D in the same assay as above. Conditions: shRNA.

Going from ATTTTTATTCAGTAGAGCCAGC to ATTTGTATATTTTTTATCTGGA, the sensor-assay potency score (higher = more potent) rises from -1.2 to -0.591.

First: AAAGTTAGGAGTCCAAAGCAAA
Second: TTATTCAGTAGAGCCAGCAATA
The sensor-assay potency score (higher = more potent) of the first is higher: -1.56 for the first, -1.61 for the second.

Compared with TTAGGAGTCCAAAGCAAACAGT, TTGTAAAAAAATCAACACGGAT is lower in sensor-assay potency score (higher = more potent): -1.23 for the first, -1.39 for the second.
